Experimental data published in PubChem BioAssay (EPA / NIEHS).
The source made the active and inactive calls. The calls were made as follows: active = hit-call score of the fitted dose curve at least 0.9, where 1 is the maximum; inactive = score below 0.9.

Each compound was assayed against Transcription factor E2F1 (Homo sapiens) (UniProt Q01094) (assay: ATG_E2F_CIS: Attagene CIS-FACTORIAL HepG2 Assay for human E2F Transcription Factor 1 (AID 2282935)). Conditions: HepG2 Attagene cis-reporter, E2F reporter RNA transcripts; actives raise or lower the signal.
How it was run: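 Fluorescent RT-PCR products, digested with HpaI for 2 h at 37 C, are separated by capillary electrophoresis. Source RNA comes from transfected HepG2 cultures treated for 24 h.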

Chain of Transcription factor E2F1 (Homo sapiens) (Q01094 whole entry, looked up): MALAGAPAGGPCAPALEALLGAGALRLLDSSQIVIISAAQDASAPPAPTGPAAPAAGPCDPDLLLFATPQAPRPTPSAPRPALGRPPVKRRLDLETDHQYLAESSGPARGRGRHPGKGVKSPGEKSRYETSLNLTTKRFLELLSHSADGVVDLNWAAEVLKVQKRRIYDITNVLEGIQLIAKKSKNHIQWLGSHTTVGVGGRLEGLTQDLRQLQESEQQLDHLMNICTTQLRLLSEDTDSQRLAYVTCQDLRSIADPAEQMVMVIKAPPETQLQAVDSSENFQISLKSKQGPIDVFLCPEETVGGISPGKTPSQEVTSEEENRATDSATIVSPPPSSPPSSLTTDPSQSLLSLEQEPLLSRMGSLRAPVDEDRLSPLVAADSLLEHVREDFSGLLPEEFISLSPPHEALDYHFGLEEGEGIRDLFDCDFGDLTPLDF

Q: How did the outcome turn out when `Oc1cc2ccccc2c2ccccc12` was run?
A: inactive

Q: For `CC(C)(C)CC(C)(C)c1ccc(O)c(-n2nc3ccccc3n2)c1`, which outcome is on record?
A: inactive

Q: For `Cc1ccc(S(=O)(=O)O)c(C)c1`, which outcome is on record?
A: inactive

Q: With `CCCCCCCCC(=O)O` as the compound, how does the outcome read?
A: inactive

Q: Which outcome does the source give for `CN1CCN(c2ccccc2/C=C2\SCCN(c3ccc(Cl)c(Cl)c3)C2=O)CC1` here?
A: inactive

Q: For `c1ccc2c(c1)Cc1ccccc1-2`, which outcome is on record?
A: inactive

Q: `FC(F)(I)C(F)(F)C(F)(F)C(F)(F)C(F)(F)C(F)(F)I` was tested. Which outcome did it give?
A: inactive

Q: With `CC(C)(C)c1ccc(O)c(C(C)(C)C)c1` as the compound, how does the outcome read?
A: inactive

Q: For `O=C(OCCOCCOC(=O)c1ccccc1)c1ccccc1`, which outcome is on record?
A: inactive

Q: For `CCCCC(CC)COC(=O)CCCCC(=O)OCC(CC)CCCC` (stereo unspecified), which outcome is on record?
A: inactive

Q: With `CC(C)CCCCCCOC(=O)CCCCC(=O)OCCCCCCC(C)C` as the compound, how does the outcome read?
A: inactive

Q: How did the outcome turn out when `C[C@@H]1C[C@H]2[C@@H]3CCC4=CC(=O)C=C[C@]4(C)[C@@]3(F)[C@@H](O)C[C@]2(C)[C@@]1(O)C(=O)COP(=O)(O)O` was run?
A: inactive

Q: `CCCCC(CC)COC(=O)CCCCC(=O)OCc1ccccc1` (stereo unspecified) was tested. Which outcome did it give?
A: inactive

Q: Which outcome does the source give for `COc1ccc([N+](=O)[O-])cc1N` here?
A: inactive

Q: For `CC(C)(C)c1cc(C(C)(C)C)c(O)c(C(C)(C)C)c1`, which outcome is on record?
A: inactive

Q: Which outcome does the source give for `c1ccc2c(c1)ccc1ccccc12` here?
A: inactive

Q: `CCCCCCCCOC(=O)CCCCCCCCC(=O)OCCCCCCCC` was tested. Which outcome did it give?
A: inactive

Q: With `CC(C)(C)c1cccc(C(C)(C)C)c1O` as the compound, how does the AC50 read?
A: 188 µM (active)

Q: `CCC(C)(C)C1CCC(O)CC1` (stereo unspecified) was tested. Which outcome did it give?
A: inactive

Q: `CCN(CC)CCNc1ccc(CNC=O)c2sc3ccc(OC)cc3c(=O)c12` was tested. Which outcome did it give?
A: inactive

Q: Which outcome does the source give for `CCCCC[C@H](O)CC(=O)CCc1ccc(O)c(OC)c1` here?
A: inactive
